Screening results: PubChem BioAssay, National Center for Advancing Translational Sciences (NCATS)
SW480 rereplic = inducers of DNA re-replication in SW480 colon cancer cells. hit rate 1.8% among 340,000. AID 624297. SW480 DNA re-replication, Hoechst DNA content imaging, 48 h. Potency, µM (highest dose often 46.1 µM), for inactives: at the highest dose re-replication activation, most hits filed as activators; also: % of control where 0% means no effect; nearly all actives have a fitted effect of over 55% in size
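Compounds, transferred as 23 nL by pin tool, were incubated with cells for 48 hr; DNA content per nucleus was then quantified by Hoechst staining and fluorescence plate imaging.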
MCF10A rereplic = induces DNA re-replication in MCF 10a normal breast cells; hit rate 2.9% among 350,000; MCF 10A DNA re-replication, Hoechst nuclear intensity, 48 h; Potency, µM (series often up to 46.1 µM), inactives show at the top dose activity, positive = re-replication, hits mostly activators; also: % of control where 0% means no effect; nearly all actives have a fitted effect of over 50% in size
KB-V1 cytotox = KB-V1 MDR subline cytotoxicity; KB-V1 MDR cells viability, CellTiter-Glo, 72 h; Potency, µM (doses to about 46.1 µM), most hits filed as cytotoxic; hit rate 3.4% among 400,000; also: % is scaled to controls: 0 for no effect and ±100 for the full control effect; nearly all actives have a fitted effect of over 60% in size
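Cytotoxicity via CellTiter-Glo luminescence after 72 h compound exposure at 37 degrees C. Cells: drug-selected KB-V1 line, DMEM phenol-red free plus 10% FBS. Compounds tested at multiple concentrations; normalized data fitted to concentration-effect curves.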
HT1080-NT tox = kills 2HG-producing HT-1080-NT fibrosarcoma cells. HT-1080-NT fibrosarcoma viability, CellTiter-Glo ATP luminescence, 48 h. Potency, µM (series often up to 46.1 µM), for the others: at the top dose activity, negative = less viability, most hits filed as cytotoxic. hit rate 1.6% among 360,000;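 also: NT is the 2HG producing partner of a matched IDH1 knockdown line; 0% = DMSO-treated cells and -100% = media-only wells without cells; nearly all actives have a fitted effect of over 55% in size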
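Fibrosarcoma NT cells, 750 per well in 5% FBS RPMI, were exposed to compound for 48 hours. Viability: CellTiter-Glo luminescence.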
HT1080 IDH1KD tx = HT-1080 IDH1 knockdown cell toxicity (counter line). AID 686971. hit rate 2% among 360,000. HT-1080 IDH1 knockdown viability, ATP luminescence, 48 h. Potency, µM (doses to about 46.1 µM), for the others: top-dose activity, negative = toxicity, actives largely listed as cytotoxic;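 also: 0% = DMSO wells and -100% = cell-free medium wells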
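IDH1KD HT-1080 cells, 750/well, RPMI + 5% FBS; compound pinned after 2 h settling; 48 h, 37 °C; CellTiter-Glo luminescence; % activity normalised to DMSO and no-cell wells; curves fitted, classed by r2 and efficacy.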
KB-3-1 tox = kills parental KB-3-1 adenocarcinoma cells; KB-3-1 viability, CellTiter-Glo ATP luminescence, 72 h; Potency, µM (top dose mostly 46.1 µM), usual class: cytotoxic; hit rate 1.4% among 400,000; AID 1347075; also: % is scaled to controls: 0 for no effect and ±100 for the full control effect; nearly all actives have a fitted effect of over 60% in size
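72 h, 37 °C compound treatment of KB-3-1 parental cells; CellTiter-Glo added, 10 min, luminescence read. Data corrected against DMSO-only plates and normalized before curve fitting.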
Active calls of the source: *; i = inactive; ? = inconclusive; . = no result shown; [ ] = dose if it differs, or a comment. Sampled rows, rich in hits. Any-hit rate of the full collection: about 8%. Calls follow the shape of the dose curve; as a rule, active = well fitted curve in the direction sought with a large enough effect; inconclusive = small, poorly fitted or top-dose-only effect, or another doubt; inactive = no such curve, though single readings can be large; an effect the other way counts as inactive or inconclusive. Potency is read from the fitted curve at half-maximal effect.

SMILES	SW480 rereplic	MCF10A rereplic	KB-V1 cytotox	HT1080-NT tox	HT1080 IDH1KD tx	KB-3-1 tox
COc1cccc(C(=O)Nc2cccc3ccccc23)c1	-1%	0%	i	1%	3%	i
CCOC(=O)c1cc(-c2ccccc2)n(-c2cccc(C(=O)NC(C)(C)C)c2)c1C	.	.	i	.	.	i
Nc1nc(SCC(=O)Nc2ccccc2Sc2ccccc2)n[nH]1	-3%	-6%	15µM*	8%	-18%	i
CNc1cccc(S(=O)(=O)N2CCCN(S(=O)(=O)c3ccc4c(c3)OCCO4)CC2)c1	.	.	i	.	.	i
Cc1ccc(C)c(NC(=O)c2cnn(-c3ccc(F)cc3F)c2C2CCNCC2)c1	.	.	i	.	.	i
CC[n+]1ccnc2ccccc21	.	.	?	.	.	i
CCOCCCNC(=S)N1CCN(c2nc(-c3ccc(F)cc3)cs2)CC1	-12%	-6%	?	21µM*	?	?
O=[N+]([O-])c1ccc(/C=N/NC(=S)Nc2ccccc2F)o1	13%	-10%	i	29%	15%	i
Cc1c(CCO)c(=O)n2c([nH]c3ccccc32)c1C#N	-7%	-4%	i	-2%	-8%	i
Cc1ccc(S(=O)(=O)Nc2ccccc2N2CCOCC2)cc1	?	?	?	21µM*	18µM*	13µM*
CCC(=O)NCc1nc2ccccc2n1Cc1ccccc1F	-5%	8%	23µM*	2%	-5%	i
CN(CC(=O)Nc1cccc(F)c1)C(=O)c1cc(-c2cccs2)nn1-c1ccccc1	5%	?	?	-5%	-12%	i
COC(=O)c1ccc(OCC(O)Cn2nnc3ccccc32)cc1 (stereo not given)	-6%	0%	23µM*	-3%	-3%	i
CCC(C)NC(=O)C1CCC(CNS(=O)(=O)c2ccc3c(c2)N(C(C)=O)CCO3)CC1 (stereo not given)	27%	-2%	i	0%	9%	i
CN(CC(=O)NCc1cccnc1)S(=O)(=O)c1ccc(F)cc1	-6%	1%	i	9%	18%	i
COc1cccc(CC2(CO)CCN(S(=O)(=O)c3ccc(OC)cc3OC)CC2)c1	-7%	-1%	?	-2%	-5%	i
Cn1c(N2CCOCC2)c(/C=N/OC(=O)c2ccc(F)cc2)c2ccccc21	?	27%	?	2.8µM*	3.2µM*	4.1µM*
Cc1ccc(C)c(NNC(=O)C(=O)NNc2cc(C)ccc2C)c1	-1%	6%	i	-2%	-23%	i
Cc1cc(C)n(-c2nc(NCCCN(C)C)c3c4c(sc3n2)CCCC4)n1	?	?	?	15µM*	?	?
COc1cc(/C=C/C(=O)OCC(=O)N(C)Cc2ccccc2)ccc1O	-14%	7%	i	-1%[9.24 µM]	-1%	i
CCOC(=O)c1cc(C#N)c(SCc2ccc(C#N)cc2)nc1C	-1%	26%	2.3µM*	-1%	-17%	i
Cc1cc(C)cc(NC(=O)Cc2c(C(=O)O)c(C)cn2C)c1	.	.	i	.	.	i
COc1ccc(CNc2nn3c(-c4cccc(C(=O)N(C)C)c4)cnc3s2)cc1	.	.	i	13%	2%	i
Nc1cccc2cccnc12	.	.	i	.	.	i
O=c1c2ccccc2nnn1CSc1ccc2c(c1)OCCO2	-4%	11%	23µM*	-2%	-10%	i
SMILES	SW480 rereplic	MCF10A rereplic	KB-V1 cytotox	HT1080-NT tox	HT1080 IDH1KD tx	KB-3-1 tox
Cc1cc(C)c2cc(C#N)c(NCCNC(=S)NCCCN3CCOCC3)nc2c1	?	?	i	-1%	0%	i
Fc1ccccc1NC(=S)N1CCN(C/C=C/c2ccccc2)CC1	1%	17%	16µM*	0%	-2%	?
COc1ccc(-c2c[n+](CC(=O)c3ccccc3)c3n2CCCCC3)cc1	0%	5%	i	?	?	?
CCN(C(=O)CSc1nc2ccccc2nc1Cc1ccc(F)cc1)c1cccc(C)c1	.	.	i	.	.	i
O=C(COc1cccnc1[N+](=O)[O-])N1CCc2ccccc21	1%	-3%	i	3%	20%	i
Cc1cc(NC(=O)c2noc3c2CCc2ccccc2-3)no1	-5%	2%	i	1%	3%	i
Cc1onc(-c2ccccc2Cl)c1C(=O)N(Cc1nc(-c2ccccc2)no1)C1CCCCC1	?	?	18µM*	-8%	?	?
COc1ccc(Nc2ncnc3c2cnn3Cc2ccccc2)cc1OC	5%	15%	18µM*	?	?	i
Cc1cccc(NC(=O)c2ccc(Cn3cc(C(F)(F)F)ccc3=O)cc2)c1	-2%	22%	16µM*	-4%	-5%	i
CC(=O)c1ccc(NS(=O)(=O)c2ccc(C)cc2)cc1	-4%	?	i	-6%	-2%	i
CC(=O)c1cccc(Nc2c3c(nc4nc(-c5cccs5)nn24)CCCC3)c1	.	.	i	.	.	i
Cc1ccc(-n2nnnc2SCC(=O)Nc2sccc2C#N)cc1	?	-39%	18µM*	-6%	-10%	i
COc1ccc(C(=O)N(Cc2ccco2)Cc2cccs2)c(O)c1	-3%	5%	i	-1%	-12%	i
O=c1c2ccccc2nc(/C=C/c2ccc(Br)cc2)n1CCO	15%	?	?	-29%	?	i
Cc1ccc(S(=O)(=O)Nc2cc(=O)[nH]c(SCc3ccc(Cl)cc3)n2)cc1	-71%	18µM*	i	-2%	-12%	i
Cc1ccc(S(=O)(=O)N(CC(=O)N/N=C/c2ccco2)c2cc(Cl)cc(Cl)c2)cc1	20%	?	18µM*	?	?	i
CC(=O)c1ccsc1B(O)O	.	.	i	.	.	i
Cc1cc(-c2nc(C)c(C(=O)NN)s2)no1	?	18µM*	i	?	?	i
CCOc1cc(C(=S)N2CCOCC2)ccc1OS(=O)(=O)c1ccccc1	1%	?	2.3µM*	0%	-4%	i
O=C1c2cccc3cccc(c23)C(=O)N1Cc1ccccc1	6%	18%	i	-11%	-6%	i
CCOc1ncccc1C(=O)Nc1ccc(Cl)cc1	11%	?	?	-5%	2%	i
